In PubChem BioAssay AID1007 (NMMLSC, 2008):
Out of some 190,000 compounds screened, about 80 (0.04%) were called active. Cut-off read from the data, not from the text of the source: active = inhibition above about 40%. Only a sample is shown.

target: Bcl-2-like protein 1 (Homo sapiens) (UniProt Q07817); assay: inhibitors of Bim-Bcl-XL binding, primary screen, biochemical, multiplexed, bead flow cytometry, human Bcl-XL (AID 1007); settings: Bim peptide-Bcl-XL binding, fluorescence, at 10 µM, stronger effect = higher value
Sequence (Q07817 whole entry, looked up): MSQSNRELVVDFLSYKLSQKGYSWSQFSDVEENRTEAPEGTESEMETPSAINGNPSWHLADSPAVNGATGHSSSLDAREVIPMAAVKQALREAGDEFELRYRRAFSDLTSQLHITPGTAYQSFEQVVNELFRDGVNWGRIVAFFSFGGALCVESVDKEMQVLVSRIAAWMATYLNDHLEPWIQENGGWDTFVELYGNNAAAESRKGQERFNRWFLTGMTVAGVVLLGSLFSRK

inhibition, inactive:
Nc1[nH][nH]c(=O)c1N=Nc1ccc2c(c1)OCO2 0%
Cc1cc[n+](-c2[nH]c(=O)sc2/C=N/NC(=O)c2ccccc2[O-])cc1C -7%
O=C(NCC(O)c1ccc([N+](=O)[O-])cc1)C1CCCCC1 (stereo unspecified) 0%
CCCC(C)C(=O)NCc1ccncc1 (stereo unspecified) 0%
CCOc1ccc(S(=O)(=O)Nc2nccs2)cc1 -2%
CCOC(=O)c1c(C)n(C)c2ccc(OC)c(NS(=O)(=O)CC)c12 -7%
COc1cc(C(=O)NCc2ccc3c(c2)cc(C)n3C)cc(OC)c1OC -2%
O=c1[nH]oc(O)c1-c1ncc(C(F)(F)F)cc1Cl -2%
COc1ccc(CC(=O)N[C@@H](CCSC)c2nc3ccccc3[nH]2)cc1 -5%
Cc1cccc(NC(=S)NC(=O)c2ccc(Br)o2)c1 0%
Cc1c(-c2cccc(Cl)c2)nc2ccccc2c1C(=O)OCC(=O)N(C)C1CCS(=O)(=O)C1 (stereo unspecified) 0%
CCOC(=O)C1=C(C)N=C2c3ccccc3C(=O)C2C1c1ccc(Br)cc1 (stereo unspecified) -6%
Cc1ccc(-c2nn(-c3ccccc3)cc2C(=O)Nc2cccc(S(=O)(=O)N3CCOCC3)c2)cc1 -14%
CN(C)c1ccc(C=NCCc2ccc(S(N)(=O)=O)cc2)cc1 -3%
COc1ccccc1-n1c(C)nc2cc(C(=O)NCc3ccc4c(c3)OCO4)ccc21 -10%
CCOC(=O)c1ccc(N2C(=O)CC(N3CCN(C(=O)c4ccccc4)CC3)C2=O)cc1 (stereo unspecified) -1%
O=[N+]([O-])c1ccc(F)cc1Oc1nc(-c2cccnc2)nc2ccccc12 1%
COc1ccc(/C=N/N=C/c2c[nH]c(=O)c(C#N)c2Nc2ccccc2)cc1 11%
COc1cc(C2OC(c3cc(OC)c(OC)c(OC)c3)C(C)C2C)cc(OC)c1OC (stereo unspecified) -1%
CN(C)CCCCCN(C)Cc1cc2ccccc2o1 -2%
COc1ccc(C(=O)COC(=O)COc2ccc(C)c(C)c2)cc1 -2%
Cc1ccc(S(=O)(=O)N(C)c2ccc(OCC(=O)NC3=NCCS3)cc2)cc1 0%
CC(=O)NC1C(Oc2ccc(C)cc2)OC2COC(c3ccco3)OC2C1O (stereo unspecified) -6%
Cc1ccc(C(=O)C(=S)N2CCOCC2)cc1 -9%
COc1cc(CN2CCNC(=O)C2CC(=O)NCCc2ncccc2C)cc(OC)c1 (stereo unspecified) -3%
C=CCn1c(SCC(=O)CC(=O)OCC)nc2cc(C(=O)N3CCC(C(N)=O)CC3)ccc2c1=O -5%
Cc1ccc(C)c(NC(=O)CCC(=O)N/N=C2/CC(=O)CC(C)(C)C2)c1 0%
Cc1cc(C)c[n+](-c2nc3ccccc3nc2[N-]S(=O)(=O)c2cccs2)c1 -3%
O=C(Nc1cccc(C(F)(F)F)c1)c1ccc(N2CCNCC2)c([N+](=O)[O-])c1 0%
O=C(NCc1cccs1)C1CCN(S(=O)(=O)c2ccc(Cl)cc2)CC1 0%
CCN(CC(=O)NC(=O)NCc1ccccc1)Cc1nc2ccccc2c(=O)[nH]1 1%
C/C(=N/OC(=O)c1c(-c2c(F)cccc2Cl)noc1C)c1cnccn1 -3%
Cc1ccc(-c2nn(-c3cccc(F)c3)cc2CNCCc2ccncc2)o1 -2%
O=C(CSc1ccccc1F)NC1CCS(=O)(=O)C1 (stereo unspecified) 0%
O=C1COc2ccc(C(=O)COC(=O)c3cccnc3Cl)cc2N1 -3%
O=C(CCS(=O)(=O)Cc1ccccc1)Nc1ccc2c(c1)OCCO2 0%
NC1=NC2(CCCCC2)N(c2ccc(F)cc2F)C(N)=N1 -6%
COc1ccc2ccccc2c1CNc1nnnn1C 1%
CC(C)(C)NC(=O)COC(=O)c1cc(Br)ccc1Cl -9%
O=C(OCC(=O)N1CCOCC1)c1ccc(N2CCOCC2)c([N+](=O)[O-])c1 1%
Cc1nc(-c2ccc(Cl)cc2)sc1C(=O)CBr 0%
Cc1cccc(NC(=O)c2cccc(C(F)(F)F)c2)c1 -3%
CC[N+]1(CC)CC2=Cc3ccccc3CC2C1 (stereo unspecified) -4%
CNC(=O)NC(=O)C(OC(=O)c1cccc(S(=O)(=O)N2CCCCC2)c1)c1ccccc1 (stereo unspecified) -4%
CCCn1c(NC(=O)C23CC4CC(CC(O)(C4)C2)C3)nc2ccccc21 -2%
Cc1cc(C)n(CCNCc2c(C(=O)N3C[C@@H](C)O[C@@H](C)C3)nc3ccc(Cl)cn23)n1 -1%
O=C(N/N=C/c1ccccc1O)/C(=C/c1ccccc1)CCO -10%
CCOc1ccc(CCN2C(=O)c3cccnc3C2=O)cc1OCC 0%
CC(=O)c1c(Nc2ccccc2)sc(C(=O)c2ccccc2)c1C -6%
COc1ccc2nc(Nc3nc(-c4ccncc4)cs3)sc2c1 -1%
Cc1ccc(-c2c(C)n([O-])c3c([n+]2=O)CCC3)cc1 -3%
O=C(CO/N=C/c1ccccc1OC(F)F)NC1CCCC1 1%
Cc1ccccc1N(C(=O)Cc1cccs1)C(C(=O)NC1CCCCC1)c1cn(C)nc1C (stereo unspecified) -5%
Cc1cc(NC(=O)CSc2nccn2-c2ccc([N+](=O)[O-])cc2)no1 -15%
Cc1nnc(SCC(=O)NNC(=O)c2ccc(Cl)cc2)n1CC1CCCO1 (stereo unspecified) -6%
Cc1ccc(N(C(=O)Cc2cccs2)C(C(=O)NCC2CCCO2)c2ccncc2)cc1 (stereo unspecified) 2%
Cc1cccc(N2CCN(c3ccc(C(N)=O)cc3[N+](=O)[O-])CC2)c1C 0%
CCOc1ncccc1C(=O)N(CC)CC(=O)Nc1ccc(NC(C)=O)cc1 -9%
CN(c1ccccc1)S(=O)(=O)c1cc(C(=O)Nc2nc3ccccc3[nH]2)ccc1Cl 8%
COC(=O)CN1C(=S)N(c2ccccc2)C(=O)C1CC(=O)Nc1ccc(Cl)cc1 (stereo unspecified) -5%
N#C/C(=C(/O)COC(=O)COc1ccc(Cl)cc1)c1nc2ccccc2[nH]1 -11%
COCCCNC(=S)NCCNc1nc2cc(C)c(C)cc2cc1C#N -1%
S=C(NCC1CCCO1)N1CCN(c2ccc(Cl)c(Cl)c2)CC1 (stereo unspecified) -1%
CCn1cnc2scc(-c3ccc(C)c(C)c3)c2c1=O 0%
CC(C)Oc1ccc(CCc2nnc(SCC(=O)O)n2-c2ccccc2)cc1 -5%
COc1ccccc1OCC(=O)OCn1c(SC)nnc(C)c1=O -7%
N=C1/C(=C/c2cccn2-c2cccc([N+](=O)[O-])c2)C(=O)N=C2SC=CN12 -5%
Cc1c(C(=O)NCCN2C(=O)S/C(=C\c3cccs3)C2=O)cccc1[N+](=O)[O-] -6%
CCCn1nc(NS(=O)(=O)c2ccccc2)c2cc3cc(C)ccc3nc21 0%
Cc1ccc(NC(=O)CSc2nc(CSc3ccc(C)cc3)cc(=O)[nH]2)cc1 -1%
CN(C)C(CNC(=O)Cc1ccc([N+](=O)[O-])cc1)c1ccccc1 (stereo unspecified) -1%
S=c1[nH]nc(-c2cccs2)n1/N=C/c1cccs1 1%
FC(F)(F)c1cccc(Cc2noc(CN3CCC(N4CCCCC4)CC3)n2)c1 0%
COc1ccc(C/C(C)=N/NC(=O)c2ccncc2)cc1 -3%
Cc1ccc(N(C(=O)c2ccc(S(=O)(=O)N(C)C)cc2)C2C=CS(=O)(=O)C2)cc1 (stereo unspecified) 0%
Cc1ccc(C(=O)/C=C/Nc2ccc(S(=O)(=O)Nc3onc(C)c3C)cc2)cc1 -1%
O=C(CNCc1ccc(Cl)cc1)Nc1cccc(C(=O)O)c1 -5%
CNS(=O)(=O)c1ccc(NC(=O)C2CC(=O)N(c3ccc(Cl)cc3)C2)cc1 (stereo unspecified) -2%
CC(=O)Nc1ccc(NC(=O)C(C)n2c3ccccc3c3nc(=O)cc(C)n32)cc1 (stereo unspecified) 0%
O=C(O)c1cccc(NC(=S)N/N=C/c2c[nH]c3ccccc23)c1 -4%
CCOC(=O)CN1C(=O)N[C@@H](c2ccc(Br)cc2)C(C(C)=O)=C1C -2%
COc1ccc(C(C(=O)NC2CCCCC2)N(C(=O)Cc2c[nH]c3ccccc23)c2ccccc2)cc1OC (stereo unspecified) 10%
COc1cc(CN(C)Cc2nc3cc(C(F)(F)F)ccc3c(=O)[nH]2)ccc1OC(F)F 0%
COCCN(CCOC)S(=O)(=O)c1ccc(/C(O)=C(\C#N)c2nc3ccccc3[nH]2)cc1 -3%
O=C(NCc1ccccc1Cl)C1CCCO1 (stereo unspecified) 2%
O=C(O)c1ccccc1-c1ccccc1C(=O)NCc1cccnc1 -2%
Cc1ccccc1-n1nc(SCC(=O)O)sc1=S 2%
COc1ccc(-c2[nH]ncc2CN(C)Cc2cc(C)[nH]n2)c(F)c1 -3%
CCOCCCNC(=S)N1CCC(NC(=O)C2CCCCC2)CC1 -3%
CNC(=S)N/N=C/c1cn(Cc2ccc(C)cc2)c2ccccc12 -5%
COc1ccc(C(=O)C2CCCN(C(=O)c3cc4nc(C)cc(C)n4n3)C2)cc1F (stereo unspecified) -2%
CC(C)NC(=O)C(=O)NCCCOC(C)C -6%
NC(=S)N/N=C/c1coc2cc(Cl)ccc2c1=O -5%
Cc1ccc(Nc2nnc(SCC(=O)c3cc4ccccc4o3)s2)cc1C -20%
COc1cc(NC(=S)N2CCCC(C)C2)c(OC)cc1Cl (stereo unspecified) -7%
CC(C)COP(=O)(c1ccc(N(C)C)cc1)C(Nc1ccccc1)c1cccnc1 (stereo unspecified) -15%
